Numbering of substitutions follows the chain as printed; changes in the protein carry UniProt numbers. Over roughly 16,000 sequences, “ka relative to ugcaugu” has its median near 0.096; the highest 2% begin near 0.35. This excerpt belongs to a sample that is enriched for the highest values.
T1: RBFOX1 RRM RbFoxmut (Fox-RRM*) (Homo sapiens, UniProt Q9NWB1 109-208, R118D;E147R;N151S;E152T)
T1 sequence: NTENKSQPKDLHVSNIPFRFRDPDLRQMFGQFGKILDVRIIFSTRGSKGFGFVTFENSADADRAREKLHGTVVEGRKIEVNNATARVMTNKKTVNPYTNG

B1: UCCCUCG (DNA:RNA)
RNA: GGGAGACCGGAAUUCAGAUUGUCCUCCCUCGUUAAAUCCCGUCGUAGCCACCA
DNA 1: CAATCTGAATTCCGGTCTCCC
DNA 2: TGGTGGCTACGACGGGATT
B2: CAACAUU (DNA:RNA)
RNA: B1 RNA with U25C, C26A, C27A, U29A, C30U, G31U
DNA 1: CAATCTGAATTCCGGTCTCCC
DNA 2: TGGTGGCTACGACGGGATT
B3: UUGUUCU (DNA:RNA)
RNA: B1 RNA with C26U, C27G, C28U, G31U
DNA 1: CAATCTGAATTCCGGTCTCCC
DNA 2: TGGTGGCTACGACGGGATT
B4: AGUGUUG (DNA:RNA)
RNA: B1 RNA with U25A, C26G, C27U, C28G, C30U
DNA 1: CAATCTGAATTCCGGTCTCCC
DNA 2: TGGTGGCTACGACGGGATT
B5: AGUCACC (DNA:RNA)
RNA: B1 RNA with U25A, C26G, C27U, U29A, G31C
DNA 1: CAATCTGAATTCCGGTCTCCC
DNA 2: TGGTGGCTACGACGGGATT
B6: UGUACCC (DNA:RNA)
RNA: B1 RNA with C26G, C27U, C28A, U29C, G31C
DNA 1: CAATCTGAATTCCGGTCTCCC
DNA 2: TGGTGGCTACGACGGGATT
B7: GCAGACU (DNA:RNA)
RNA: B1 RNA with U25G, C27A, C28G, U29A, G31U
DNA 1: CAATCTGAATTCCGGTCTCCC
DNA 2: TGGTGGCTACGACGGGATT
B8: ACGUAUG (DNA:RNA)
RNA: B1 RNA with U25A, C27G, C28U, U29A, C30U
DNA 1: CAATCTGAATTCCGGTCTCCC
DNA 2: TGGTGGCTACGACGGGATT
B9: CCCAGUA (DNA:RNA)
RNA: B1 RNA with U25C, C28A, U29G, C30U, G31A
DNA 1: CAATCTGAATTCCGGTCTCCC
DNA 2: TGGTGGCTACGACGGGATT
B10: GUCGGUA (DNA:RNA)
RNA: B1 RNA with U25G, C26U, C28G, U29G, C30U, G31A
DNA 1: CAATCTGAATTCCGGTCTCCC
DNA 2: TGGTGGCTACGACGGGATT
B11: GGUAUUA (DNA:RNA)
RNA: B1 RNA with U25G, C26G, C27U, C28A, C30U, G31A
DNA 1: CAATCTGAATTCCGGTCTCCC
DNA 2: TGGTGGCTACGACGGGATT
B12: GGUAUGU (DNA:RNA)
RNA: B1 RNA with U25G, C26G, C27U, C28A, C30G, G31U
DNA 1: CAATCTGAATTCCGGTCTCCC
DNA 2: TGGTGGCTACGACGGGATT
B13: CGGUCGU (DNA:RNA)
RNA: GGGAGACCGGAAUUCAGAUUGUCCCGGUCGUUUAAAUCCCGUCGUAGCCACCA
DNA 1: CAATCTGAATTCCGGTCTCCC
DNA 2: TGGTGGCTACGACGGGATT
B14: AGUAUGU (DNA:RNA)
RNA: B13 RNA with C25A, G27U, U28A, C29U
DNA 1: CAATCTGAATTCCGGTCTCCC
DNA 2: TGGTGGCTACGACGGGATT
B15: GGUCCGU (DNA:RNA)
RNA: B13 RNA with C25G, G27U, U28C
DNA 1: CAATCTGAATTCCGGTCTCCC
DNA 2: TGGTGGCTACGACGGGATT
B16: ACGUCCC (DNA:RNA)
RNA: B13 RNA with C25A, G26C, G30C, U31C
DNA 1: CAATCTGAATTCCGGTCTCCC
DNA 2: TGGTGGCTACGACGGGATT
B17: CAGUAUG (DNA:RNA)
RNA: B13 RNA with G26A, C29A, G30U, U31G
DNA 1: CAATCTGAATTCCGGTCTCCC
DNA 2: TGGTGGCTACGACGGGATT
B18: ACGUAGC (DNA:RNA)
RNA: B13 RNA with C25A, G26C, C29A, U31C
DNA 1: CAATCTGAATTCCGGTCTCCC
DNA 2: TGGTGGCTACGACGGGATT
B19: GGUAUUG (DNA:RNA)
RNA: B1 RNA with U25G, C26G, C27U, C28A, C30U
DNA 1: CAATCTGAATTCCGGTCTCCC
DNA 2: TGGTGGCTACGACGGGATT
B20: CUUACUC (DNA:RNA)
RNA: B13 RNA with G26U, G27U, U28A, G30U, U31C
DNA 1: CAATCTGAATTCCGGTCTCCC
DNA 2: TGGTGGCTACGACGGGATT
B21: AACUUUU (DNA:RNA)
RNA: B13 RNA with C25A, G26A, G27C, C29U, G30U
DNA 1: CAATCTGAATTCCGGTCTCCC
DNA 2: TGGTGGCTACGACGGGATT
B22: AGUUUGA (DNA:RNA)
RNA: B13 RNA with C25A, G27U, C29U, U31A
DNA 1: CAATCTGAATTCCGGTCTCCC
DNA 2: TGGTGGCTACGACGGGATT
B23: UCUACAC (DNA:RNA)
RNA: B1 RNA with C27U, C28A, U29C, C30A, G31C
DNA 1: CAATCTGAATTCCGGTCTCCC
DNA 2: TGGTGGCTACGACGGGATT
B24: CAUCGCC (DNA:RNA)
RNA: B1 RNA with U25C, C26A, C27U, U29G, G31C
DNA 1: CAATCTGAATTCCGGTCTCCC
DNA 2: TGGTGGCTACGACGGGATT
B25: UACCUUG (DNA:RNA)
RNA: B1 RNA with C26A, C30U
DNA 1: CAATCTGAATTCCGGTCTCCC
DNA 2: TGGTGGCTACGACGGGATT
B26: UUUAACG (DNA:RNA)
RNA: B1 RNA with C26U, C27U, C28A, U29A
DNA 1: CAATCTGAATTCCGGTCTCCC
DNA 2: TGGTGGCTACGACGGGATT
B27: GGUCAAC (DNA:RNA)
RNA: B13 RNA with C25G, G27U, U28C, C29A, G30A, U31C
DNA 1: CAATCTGAATTCCGGTCTCCC
DNA 2: TGGTGGCTACGACGGGATT
B28: AUAUCUA (DNA:RNA)
RNA: B13 RNA with C25A, G26U, G27A, G30U, U31A
DNA 1: CAATCTGAATTCCGGTCTCCC
DNA 2: TGGTGGCTACGACGGGATT
B29: UAGUAUC (DNA:RNA)
RNA: B13 RNA with C25U, G26A, C29A, G30U, U31C
DNA 1: CAATCTGAATTCCGGTCTCCC
DNA 2: TGGTGGCTACGACGGGATT
B30: CCAUAUG (DNA:RNA)
RNA: B13 RNA with G26C, G27A, C29A, G30U, U31G
DNA 1: CAATCTGAATTCCGGTCTCCC
DNA 2: TGGTGGCTACGACGGGATT
B31: GUUUAUG (DNA:RNA)
RNA: B13 RNA with C25G, G26U, G27U, C29A, G30U, U31G
DNA 1: CAATCTGAATTCCGGTCTCCC
DNA 2: TGGTGGCTACGACGGGATT
B32: GGGUAGA (DNA:RNA)
RNA: B13 RNA with C25G, C29A, U31A
DNA 1: CAATCTGAATTCCGGTCTCCC
DNA 2: TGGTGGCTACGACGGGATT
B33: UAGUAUG (DNA:RNA)
RNA: B13 RNA with C25U, G26A, C29A, G30U, U31G
DNA 1: CAATCTGAATTCCGGTCTCCC
DNA 2: TGGTGGCTACGACGGGATT
B34: GGGGGUA (DNA:RNA)
RNA: B13 RNA with C25G, U28G, C29G, G30U, U31A
DNA 1: CAATCTGAATTCCGGTCTCCC
DNA 2: TGGTGGCTACGACGGGATT
B35: GGGUAUG (DNA:RNA)
RNA: B13 RNA with C25G, C29A, G30U, U31G
DNA 1: CAATCTGAATTCCGGTCTCCC
DNA 2: TGGTGGCTACGACGGGATT
B36: CCGUAUG (DNA:RNA)
RNA: B13 RNA with G26C, C29A, G30U, U31G
DNA 1: CAATCTGAATTCCGGTCTCCC
DNA 2: TGGTGGCTACGACGGGATT
B37: GUAUGUU (DNA:RNA)
RNA: B13 RNA with C25G, G26U, G27A, C29G, G30U
DNA 1: CAATCTGAATTCCGGTCTCCC
DNA 2: TGGTGGCTACGACGGGATT
B38: CCCUAUG (DNA:RNA)
RNA: B1 RNA with U25C, C28U, U29A, C30U
DNA 1: CAATCTGAATTCCGGTCTCCC
DNA 2: TGGTGGCTACGACGGGATT
B39: UAGUAAA (DNA:RNA)
RNA: B13 RNA with C25U, G26A, C29A, G30A, U31A
DNA 1: CAATCTGAATTCCGGTCTCCC
DNA 2: TGGTGGCTACGACGGGATT
B40: GUUAUGU (DNA:RNA)
RNA: B13 RNA with C25G, G26U, G27U, U28A, C29U
DNA 1: CAATCTGAATTCCGGTCTCCC
DNA 2: TGGTGGCTACGACGGGATT

Each binder was assayed against T1, RBFOX1 RRM RbFoxmut (Fox-RRM*) (assay: EMSA; HiTS-Eq, 1 nM pool, 10 min; buffer printed only for the single-RNA assays: 10 mM Tris pH 7.5, 150 mM NaCl, 3.4 mM EDTA, 0.001% NP-40, 30 C). Details: tags: His6 N-terminal (pET28a); label: 5' 32P.
Method in brief: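 These values rest on relative association constants, computed from read-count changes of each RNA species versus the control reaction and normalised to the cognate motif. Reads came from free RNA recovered by 8% native PAGE after purified RbFox RRM (wild type or mutant) at increasing concentrations was equilibrated for 10 min in 50 µL with 1 nM of a 5′-radiolabelled pool with 7 randomized nucleotides and DNA-annealed flanks.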

| Binder | binding signal |
| --- | --- |
| B1 | 0.133 KA relative to UGCAUGU |
| B2 | 0.0738 KA relative to UGCAUGU |
| B3 | 0.113 KA relative to UGCAUGU |
| B4 | 0.186 KA relative to UGCAUGU |
| B5 | 0.0525 KA relative to UGCAUGU |
| B6 | 0.0834 KA relative to UGCAUGU |
| B7 | 0.0704 KA relative to UGCAUGU |
| B8 | 0.385 KA relative to UGCAUGU |
| B9 | 0.116 KA relative to UGCAUGU |
| B10 | 0.2 KA relative to UGCAUGU |
| B11 | 0.107 KA relative to UGCAUGU |
| B12 | 0.662 KA relative to UGCAUGU |
| B13 | 0.104 KA relative to UGCAUGU |
| B14 | 0.351 KA relative to UGCAUGU |
| B15 | 0.136 KA relative to UGCAUGU |
| B16 | 0.056 KA relative to UGCAUGU |
| B17 | 0.566 KA relative to UGCAUGU |
| B18 | 0.122 KA relative to UGCAUGU |
| B19 | 0.466 KA relative to UGCAUGU |
| B20 | 0.0513 KA relative to UGCAUGU |

| Binder | binding signal |
| --- | --- |
| B21 | 0.0643 KA relative to UGCAUGU |
| B22 | 0.169 KA relative to UGCAUGU |
| B23 | 0.0553 KA relative to UGCAUGU |
| B24 | 0.125 KA relative to UGCAUGU |
| B25 | 0.1 KA relative to UGCAUGU |
| B26 | 0.112 KA relative to UGCAUGU |
| B27 | 0.052 KA relative to UGCAUGU |
| B28 | 0.124 KA relative to UGCAUGU |
| B29 | 0.183 KA relative to UGCAUGU |
| B30 | 0.123 KA relative to UGCAUGU |
| B31 | 0.172 KA relative to UGCAUGU |
| B32 | 0.134 KA relative to UGCAUGU |
| B33 | 0.674 KA relative to UGCAUGU |
| B34 | 0.137 KA relative to UGCAUGU |
| B35 | 0.93 KA relative to UGCAUGU |
| B36 | 0.534 KA relative to UGCAUGU |
| B37 | 0.497 KA relative to UGCAUGU |
| B38 | 0.101 KA relative to UGCAUGU |
| B39 | 0.117 KA relative to UGCAUGU |
| B40 | 0.268 KA relative to UGCAUGU |
